From PubChem
This is a sample that favours compounds with a hit; in the whole collection about 3.3% have one here.
TLR4-MyD88 BLA: inhibitors of human TLR4-MyD88 binding. HeLa CL3-4 TLR4/MyD88 BLA complementation, FRET ratio. inhibition, % at 8.4 µM. 0.18% of 200,000 active; in the data active = inhibition above about 25%;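 note: 0% = vehicle and 100% = reference inhibitor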
TLR9-MyD88 inh: inhibitors of human TLR9-MyD88 binding. CHO BLA complementation TLR9-MyD88, CCF4 FRET ratio. AID 504734. Q9NR96+Q99836. 0.21% of 340,000 active. inhibition, % at 4.98 µM;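 active = inhibition above the mean over all tested compounds plus 3 SD, cut at about 21% in these data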;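 note: 0% = DMSO only wells and 100% = clavulanate BLA inhibitor control wells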
PRMT1 inh: blocks human protein arginine methyltransferase 1 | Q99873 | recombinant PRMT1, activity-based probe fluorescence polarization | inhibition, % at 2.79 µM | 1.3% of 370,000 active | AID 652257;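 active = inhibition above about 21% made by adding two undisclosed values, limit read from the data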
ABHD5 PLIN5 PPI: blocks binding of human ABHD5 to perilipin-5 | 0.78% of 360,000 active | Split G. princeps luciferase complementation, luminescence, 4 h | inhibition, % at 4 µM | AID 602281;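 active = inhibition above the mean inhibition across every tested compound plus 3 SD, cut at about 22% in these data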;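 note: 0% = DMSO only wells and the 100% control is not disclosed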
NOD2 RIPK2 PPI: blocks binding of human NOD2 to RIPK2 | CHO BLA complementation NOD2-RIPK2, CCF4 ratio | 0.38% of 360,000 active | inhibition, % at 4.98 µM | AID 624267 | O43353; in the data active = inhibition above about 21%;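 note: 0% = vehicle only and 100% = reference blocker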
Target sequence (O43353 whole entry, looked up): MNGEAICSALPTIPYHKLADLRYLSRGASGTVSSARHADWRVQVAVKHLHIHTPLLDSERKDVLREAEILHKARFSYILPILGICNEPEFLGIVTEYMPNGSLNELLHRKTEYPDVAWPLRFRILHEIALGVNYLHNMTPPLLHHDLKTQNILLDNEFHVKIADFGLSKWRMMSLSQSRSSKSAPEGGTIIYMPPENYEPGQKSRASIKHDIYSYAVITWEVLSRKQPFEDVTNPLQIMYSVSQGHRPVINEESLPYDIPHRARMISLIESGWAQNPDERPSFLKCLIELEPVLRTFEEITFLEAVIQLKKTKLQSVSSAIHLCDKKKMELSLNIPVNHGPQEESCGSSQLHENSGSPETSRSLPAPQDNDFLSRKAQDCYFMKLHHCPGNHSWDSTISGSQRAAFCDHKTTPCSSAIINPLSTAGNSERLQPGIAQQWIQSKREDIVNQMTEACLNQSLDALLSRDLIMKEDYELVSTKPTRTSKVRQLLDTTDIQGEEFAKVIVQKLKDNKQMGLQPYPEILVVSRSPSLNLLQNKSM
rCAG RNA binder: r(CAG) repeat RNA binding; TO-PRO-1 dye displacement fluorescence; 1.3% of 370,000 active; inhibition, % at 3 µM; AID 651821;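 active = inhibition above the plate cutoff, the mean of all test compounds on that plate plus 3 SD, cut at about 35% in these data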;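 note: 0% = DMSO alone and 100% = 100 µM mitoxantrone as full dye displacement; higher means more dye released from RNA so lower well fluorescence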
rCAG bind conf: r(CAG) RNA repeat binding, confirmation. shares compounds with rCAG RNA binder. TO-PRO-1 dye displacement fluorescence. inhibition, % at 3 µM. 70% of 4,300 active. AID 652065;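 active = inhibition above a per-plate cutoff, the mean inhibition of sample wells plus 3 SD, cut at about 35% in these data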;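 note: loss of TO-PRO-1 fluorescence as compound displaces dye from 1x1 AA loop RNA; 0% = DMSO only wells and 100% = 100 µM mitoxantrone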
DNA CAG counter: counter-screen for rCAG RNA binders: DNA CAG dye complex inhibitors; shares compounds with rCAG RNA binder; d(CAG) DNA oligo TO-PRO-1 dye displacement, fluorescence; inhibition, % at 3 µM; 94% of 4,300 active; AID 652068;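 active = inhibition above its plate's cutoff, the mean test-well inhibition plus 3 SD, cut at about 4.8% in these data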;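 note: 0% = DNA dye mix with DMSO and 100% = 100 µM mitoxantrone; hits displace the dye from DNA and so lower well fluorescence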
Active calls of the source: *; · = not tested or not shown.

SMILES | TLR4-MyD88 BLA | TLR9-MyD88 inh | PRMT1 inh | ABHD5 PLIN5 PPI | NOD2 RIPK2 PPI | rCAG RNA binder | rCAG bind conf | DNA CAG counter
O=C(Nc1ccccc1)Nc1nnc(Cc2ccc(F)cc2)s1 | · | 3.0 | 4.6 | -8.7 | 3.0 | 35.8* | 10.8 | 12.3*
O=C(O)c1ccc(-c2nc(-c3ccccc3)c(-c3ccccc3)[nH]2)cc1 | 2.0 | -0.8 | -4.4 | -0.3 | -7.5 | 36.0* | 36.3* | 6.0*
Cc1cccc(C(=O)NC(C(=O)Nc2ccc(S(=O)(=O)Nc3nccs3)cc2)C(C)C)c1 (stereo not given) | · | -7.8 | -1.6 | -13.3 | 2.4 | 41.5* | 34.7* | 12.9*
COc1ccc(OC)c(CNc2ccc3c(c2)nc(C)n3C)c1 | · | -6.9 | -1.2 | -5.4 | 9.3 | 43.8* | 1.6 | 1.0
Cc1cccc(C)c1NC(=O)c1csc(COCCO)n1 | · | · | 4.2 | -1.0 | 7.2 | -0.4 | · | ·
Cc1ccc([C@@H]2CC=C(C(=O)O)[C@H](c3ccccc3)N2S(=O)(=O)c2ccccc2C)cc1 | · | -12.8 | 0.0 | -9.7 | -8.3 | 55.0* | 57.4* | 20.1*
COC(=O)c1ccc(Cn2cc(C(F)(F)F)ccc2=O)cc1 | -14.8 | 0.6 | -2.2 | -1.5 | -11.3 | -2.4 | · | ·
COc1ccc2c(c1OC)C(=O)OC2C1c2c(cc3c(c2OC)OCO3)CCN1C (stereo not given) | 2.8 | -1.9 | -3.4 | 9.6 | -28.0 | 0.8 | · | ·
O=C(COc1cccnc1[N+](=O)[O-])N1N=C(c2ccc(Cl)cc2)CC1c1ccco1 (stereo not given) | -3.9 | -5.2 | 1.0 | 4.8 | -4.9 | 0.1 | · | ·
O=C(O)c1[nH]c2ccccc2c1C(c1c(F)cccc1Cl)c1c(C(=O)O)[nH]c2ccccc12 | · | 4.1 | 1.8 | 2.1 | -13.7 | 57.4* | 32.1 | 8.0*
O=C(O)c1c(C(=O)N2N=C3/C(=C/c4ccccc4)CCCC3C2c2ccccc2)cccc1[N+](=O)[O-] (stereo not given) | -9.9 | -0.5 | 12.4 | 8.2 | 1.9 | 34.6* | 55.5* | 17.2*
CCCCNC(=S)NNc1c(Cl)cc(Cl)cc1Cl | -2.3 | 6.9 | -1.3 | -11.6 | -12.6 | 0.1 | · | ·
O=c1[nH]c2ccc(S(=O)(=O)N3CCN(c4ccccc4F)CC3)cc2s1 | 2.7 | 4.7 | -4.8 | -0.7 | -0.7 | 34.6* | 22.3 | 5.2*
O=C(Cc1ccc([N+](=O)[O-])cc1)NNC(=O)c1cccs1 | · | -9.8 | -1.6 | 6.5 | -9.1 | 54.6* | 1.2 | -0.1
O=C(CSC1CS(=O)(=O)c2cc([N+](=O)[O-])ccc21)NNC(=O)c1ccccc1 (stereo not given) | · | 3.4 | 15.3 | -1.6 | 5.1 | 2.5 | · | ·
CC(C)(C)c1nc(NC(=O)Nc2ccccc2)sc1Br | -7.0 | 3.1 | -3.9 | -16.6 | 6.0 | 36.2* | 15.6 | 15.7*
CN(C)CCNc1c2c(nc3nnnn13)CCCC2 | 3.5 | -6.3 | -3.7 | -3.2 | -9.8 | -0.7 | · | ·
COc1cccc(-c2nc(NCc3ccccc3)c3ccccc3n2)c1O | · | 11.2 | -0.3 | -15.2 | 1.0 | 38.2* | 30.9 | 14.6*
CC(=O)CSc1nsc(SCC(C)=O)c1C#N | 16.8 | -18.9 | 19.0 | -30.8 | -1.4 | 35.0* | 38.3* | 17.6*
CCN(CC)c1ccc(C(=O)OCc2cc(=O)oc3cc(O)ccc23)cc1 | -12.9 | -8.1 | -0.7 | -0.1 | -14.6 | 35.6* | 42.5* | 19.5*
Cc1nn(-c2ccccc2)c(Cl)c1/C=C1\SC(=S)N(CCCCCC(=O)O)C1=O | · | 3.8 | -1.9 | -0.8 | 6.5 | 32.7 | · | ·
Cc1cc(NS(=O)(=O)c2ccc(NC(=O)/C=C/c3ccc(Br)cc3)cc2)no1 | · | -8.9 | -1.1 | -3.2 | -1.3 | 68.1* | 61.5* | 28.7*
Cc1c(C(=O)NNC(=S)Nc2ccc(S(N)(=O)=O)cc2)oc2ccccc12 | · | -3.7 | 0.5 | -9.3 | -11.3 | 52.3* | 31.7 | 11.0*
O=C(NCc1ccccc1)C1c2ccccc2OCC(=O)N1Cc1cccnc1 (stereo not given) | · | · | 3.4 | 12.1 | -26.6 | -0.1 | · | ·
COc1ccc([C@@H]2CC=C(C(=O)O)[C@H](c3ccc(F)cc3)N2S(=O)(=O)c2ccccc2C)cc1 | · | -7.8 | 2.6 | 2.8 | -0.1 | 59.1* | 45.4* | 12.6*
SMILES | TLR4-MyD88 BLA | TLR9-MyD88 inh | PRMT1 inh | ABHD5 PLIN5 PPI | NOD2 RIPK2 PPI | rCAG RNA binder | rCAG bind conf | DNA CAG counter
CN1CCN(C(=S)NC(=O)c2ccc(Br)cc2)CC1 | · | · | -2.3 | 8.9 | -3.9 | 1.5 | · | ·
O=c1n(Cc2ccccc2)c(O)c2n1Cc1ccccc1N=C2c1ccccc1 | · | · | 2.5 | 3.9 | -14.5 | 2.3 | · | ·
O=C(O)C(Cc1c[nH]c2ccccc12)N1C(=O)C2C3c4ccccc4C(c4ccccc43)[C@@H]2C1=O (stereo not given in full) | · | 16.2 | 2.1 | -0.4 | 0.4 | 49.9* | 44.8* | 12.4*
O=C1/C(=C/c2ccncc2)SC(=S)N1Cc1ccccc1 | · | -4.2 | 2.5 | 15.9 | 1.3 | 4.7 | · | ·
CCN(c1ccccc1)S(=O)(=O)c1cc(C(=O)O)ccc1C | 6.6 | -6.3 | 6.1 | -1.9 | -5.9 | 14.6 | · | ·
O=C(N1CCCCC1)N1CCN(C(c2ccccc2)c2ccccc2)CC1 | 2.1 | -3.6 | -3.5 | -8.0 | 7.2 | -3.5 | · | ·
Cc1cccc(/C=C/C(=O)c2cc(Br)ccc(=O)c2O)c1 | -0.8 | 0.1 | 36.7* | 22.7* | -5.4 | 45.0* | 55.5* | 24.1*
COc1ccc(C(=O)OCCCN(C)C2CN(Cc3cn(Cc4ccccc4C(F)(F)F)nn3)S(=O)(=O)C2)cc1OC (stereo not given) | · | · | -4.7 | · | · | 0.5 | · | ·
NC(=O)c1ccccc1NC(=O)/C=C/C(=O)O | 18.4 | 5.1 | 3.4 | -3.2 | 5.7 | 2.2 | · | ·
CC(/C=C1\SC(=S)N(NS(=O)(=O)c2ccc(C)cc2)C1=O)=C\c1ccccc1 | · | -0.2 | 7.0 | -1.0 | 4.5 | 61.6* | 86.7* | 60.0*
Cc1ccc([C@@H]2CC=C(C(=O)O)CN2S(=O)(=O)c2ccccc2C)cc1 | · | -2.4 | 0.3 | -5.1 | 8.2 | 22.0 | · | ·
Cc1ccc(C)c(Sc2ccc(S(=O)(=O)Nc3ccc(C(=O)O)cc3)cc2)c1 | · | -13.7 | -2.1 | 19.1 | -3.8 | 37.6* | 41.5* | 11.1*
Cc1ccc(-c2nc3ccccc3o2)cc1NC(=S)NC(=O)/C=C/c1ccco1 | -17.1 | -9.2 | 2.1 | 4.1 | 0.6 | 25.2 | · | ·
O=S(=O)(c1cccs1)N1CCN(CC(O)COC2CCCc3ccccc32)CC1 (stereo not given) | 1.4 | 1.0 | -0.8 | 0.1 | -1.4 | 0.0 | · | ·
CC(C)=C1C(=O)NN(c2ccc(C)c(Cl)c2)C1=O | -10.4 | -10.3 | 16.0 | 6.9 | -12.5 | 93.6* | 22.9 | 8.1*
CCOc1ccc(N2C(=O)C(c3ccccc3)=C(c3nc4ccccc4s3)C2NC(C)=O)cc1 (stereo not given) | -12.5 | 2.0 | -1.1 | 1.0 | -3.6 | 2.2 | · | ·
COc1cc(Cl)cc(C(c2c(C(=O)O)[nH]c3ccccc23)c2c(C(=O)O)[nH]c3ccccc23)c1O | · | -8.1 | 0.0 | -10.3 | 3.4 | 92.3* | 72.8* | 37.9*
O=S(=O)(Nc1ccccc1N1CCOCC1)c1ccc(Cl)cc1 | · | -11.6 | · | 1.4 | 8.5 | · | · | ·
Cc1cc(C)c(C(=O)COC(=O)c2cc([N+](=O)[O-])ccc2N2CCOCC2)cc1C | · | 4.0 | 2.6 | -0.7 | -2.6 | 0.1 | · | ·
